PubChem BioAssay AID1159580 (chemical genetic matrix, 2015)
In all, about 5,500 compounds went through this assay and about 2,000 (36%) were called active. Inconclusive results (about 18%) are left out. Rule as the data show it: active = normalized growth mostly below about 0.91 (no sharp cut-off); inconclusive = no clear call, values can overlap the other calls; inactive = mostly above about 0.92. The list shows a part of the results.

Experiment: chemical genetic growth profiling, strain panel (AID 1159580);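 also: tested at 20 µM; growth read once vehicle control cultures reached saturation at 30 °C; 1 = growth at the plate median or of vehicle wells; lower values mean less growth of the strain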
Conditions: S. cerevisiae deletion strains, growth OD
[1] = locus YAL040C, strain CLN3, stronger effect = lower value
[2] = locus YCL061C, strain MRC1 (second series), stronger effect = lower value
[3] = locus YER002W, strain NOP16, stronger effect = lower value
[4] = locus YGR078C, strain PAC10, stronger effect = lower value
[5] = locus YGR229C, strain SMI1, stronger effect = lower value
[6] = locus YJR075W, strain HOC1, stronger effect = lower value
[7] = locus YNL175C, strain NOP13, stronger effect = lower value
[8] = locus YNL197C, strain WHI3, stronger effect = lower value
[9] = locus YNL224C, strain SQS1, stronger effect = lower value
[10] = locus YNL322C, strain KRE1, stronger effect = lower value
[11] = locus YOR083W, strain WHI5 (second series), stronger effect = lower value
[12] = locus YDR363W, strain ESC2, stronger effect = lower value
[13] = locus YNL153C, strain GIM3, stronger effect = lower value

NCCNC(=O)Cc1ccc(NC(=O)Cc2ccc(Nc3ncnc4c3ncn4[C@@H]3O[C@H](CO)[C@H](O)C3O)cc2)cc1 (some centres not stated)
normalized growth [1]: 1.01 (inactive)
normalized growth [2]: 0.999 (inactive)
normalized growth [3]: 0.999 (inactive)
normalized growth [4]: 1.01 (inactive)
normalized growth [5]: 1.03 (inactive)
normalized growth [6]: 1 (inactive)
normalized growth (locus YMR263W, strain SAP30, stronger effect = lower value): 1.01 (inactive)
normalized growth [7]: 1.01 (inactive)
normalized growth [8]: 1.02 (inactive)
normalized growth [9]: 0.994 (inactive)
normalized growth [10]: 1 (inactive)
normalized growth [11]: 1.02 (inactive)

COC(=O)N1CCN(C(=O)Cc2ccc(Cl)c(Cl)c2)C(CN2CCCC2)C1 (configuration not stated)
normalized growth [1]: 0.997 (inactive)
normalized growth [2]: 1.01 (inactive)
normalized growth (locus YDR150W, strain NUM1, stronger effect = lower value): 1 (inactive)
normalized growth [12]: 1 (inactive)
normalized growth [3]: 0.995 (inactive)
normalized growth [4]: 1 (inactive)
normalized growth [5]: 0.982 (inactive)
normalized growth [6]: 1.01 (inactive)
normalized growth (locus YMR307W, strain GAS1, stronger effect = lower value): 1 (inactive)
normalized growth (locus YNL128W, strain TEP1, stronger effect = lower value): 1.01 (inactive)
normalized growth [13]: 1 (inactive)
normalized growth [7]: 1.01 (inactive)
normalized growth [8]: 1.04 (inactive)
normalized growth [9]: 1 (inactive)
normalized growth [10]: 1.01 (inactive)
normalized growth [11]: 1.05 (inactive)
normalized growth (locus YPL241C, strain CIN2, stronger effect = lower value): 1 (inactive)

Cc1nc(-c2ccc(C(F)(F)F)cn2)[nH]c(=O)c1Cl
normalized growth (locus YAR019C, strain CDC15, stronger effect = lower value): 0.899 (inactive)
normalized growth (locus YBL105C, strain PKC1, stronger effect = lower value): 0.932 (inactive)
normalized growth (locus YBR135W, strain CKS1, stronger effect = lower value): 0.916 (inactive)
normalized growth (locus YBR136W, strain MEC1, stronger effect = lower value): 0.922 (inactive)
normalized growth (locus YBR160W, strain CDC28, stronger effect = lower value): 0.922 (inactive)
normalized growth (locus YDL017W, strain CDC7, stronger effect = lower value): 0.938 (inactive)
normalized growth (locus YDL028C, strain MPS1, stronger effect = lower value): 0.909 (inactive)
normalized growth (locus YDL101C, strain DUN1, stronger effect = lower value): 0.939 (inactive)
normalized growth (locus YDL108W, strain KIN28, stronger effect = lower value): 0.921 (inactive)
normalized growth (locus YDL132W, strain cdc53, stronger effect = lower value): 0.905 (inactive)
normalized growth (locus YDL214C, strain PRR2, stronger effect = lower value): 0.86 (inactive)
normalized growth (locus YDR052C, strain DBF4, stronger effect = lower value): 0.943 (inactive)
normalized growth (locus YDR054C, strain cdc34, stronger effect = lower value): 0.887 (inactive)
normalized growth (locus YDR226W, strain ADK1, stronger effect = lower value): 0.924 (inactive)
normalized growth (locus YDR477W, strain SNF1, stronger effect = lower value): 0.833 (inactive)
normalized growth (locus YER123W, strain YCK3, stronger effect = lower value): 0.692 (inactive)
normalized growth (locus YER133W, strain GLC7, stronger effect = lower value): 0.831 (inactive)
normalized growth (locus YFL009W, strain cdc4, stronger effect = lower value): 0.896 (inactive)
normalized growth (locus YFL029C, strain CAK1, stronger effect = lower value): 0.901 (inactive)
normalized growth (locus YFR003C, strain YPI1, stronger effect = lower value): 0.929 (inactive)
normalized growth (locus YFR019W, strain FAB1, stronger effect = lower value): 0.908 (inactive)
normalized growth (locus YFR028C, strain CDC14, stronger effect = lower value): 0.918 (inactive)
normalized growth (locus YGR040W, strain KSS1, stronger effect = lower value): 0.834 (inactive)
normalized growth (locus YGR052W, strain FMP48, stronger effect = lower value): 0.815 (inactive)
normalized growth (locus YGR092W, strain DBF2, stronger effect = lower value): 0.689 (inactive)
normalized growth (locus YHR079C, strain IRE1, stronger effect = lower value): 0.639 (inactive)
normalized growth (locus YHR082C, strain KSP1, stronger effect = lower value): 0.945 (inactive)
normalized growth (locus YHR205W, strain SCH9, stronger effect = lower value): 0.978 (inactive)
normalized growth (locus YIL147C, strain SLN1, stronger effect = lower value): 0.919 (inactive)
normalized growth (locus YJL095W, strain BCK1, stronger effect = lower value): 0.675 (inactive)
normalized growth (locus YJL128C, strain PBS2, stronger effect = lower value): 0.928 (inactive)
normalized growth (locus YJL157C, strain FAR1, stronger effect = lower value): 0.813 (inactive)
normalized growth (locus YJR016C, strain ILV3, stronger effect = lower value): 0.924 (inactive)
normalized growth (locus YJR066W, strain TOR1 (second series), stronger effect = lower value): 0.769 (inactive)
normalized growth (locus YJR066W, strain TOR1, stronger effect = lower value): 0.848 (inactive)
normalized growth (locus YKL048C, strain ELM1, stronger effect = lower value): 0.927 (inactive)
normalized growth (locus YKL067W, strain YNK1, stronger effect = lower value): 0.857 (inactive)
normalized growth (locus YKL101W, strain HSL1, stronger effect = lower value): 0.88 (inactive)
normalized growth (locus YKL193C, strain SDS22, stronger effect = lower value): 0.903 (inactive)
normalized growth (locus YKL203C, strain TOR2, stronger effect = lower value): 0.886 (inactive)
normalized growth (locus YLR113W, strain HOG1, stronger effect = lower value): 0.651 (active)
normalized growth (locus YLR133W, strain CKI1, stronger effect = lower value): 0.857 (inactive)
normalized growth (locus YLR403W, strain SFP1, stronger effect = lower value): 0.809 (inactive)
normalized growth (locus YML070W, strain DAK1, stronger effect = lower value): 0.825 (inactive)
normalized growth (locus YMR001C, strain CDC5, stronger effect = lower value): 0.914 (inactive)
normalized growth (locus YMR205C, strain PFK2 (second series), stronger effect = lower value): 0.859 (inactive)
normalized growth (locus YMR277W, strain FCP1, stronger effect = lower value): 0.893 (inactive)
normalized growth (locus YNL006W, strain LST8, stronger effect = lower value): 0.957 (inactive)
normalized growth (locus YNL020C, strain ARK1, stronger effect = lower value): 0.853 (inactive)
normalized growth (locus YNL161W, strain CBK1, stronger effect = lower value): 0.912 (inactive)
normalized growth (locus YNL183C, strain NPR1, stronger effect = lower value): 0.696 (inactive)
normalized growth (locus YNL207W, strain RIO2, stronger effect = lower value): 0.919 (inactive)
normalized growth (locus YNL222W, strain SSU72, stronger effect = lower value): 0.905 (inactive)
normalized growth (locus YNL307C, strain MCK1 (second series), stronger effect = lower value): 0.826 (inactive)
normalized growth (locus YOL078W, strain AVO1, stronger effect = lower value): 0.896 (inactive)
normalized growth (locus YOL136C, strain PFK27, stronger effect = lower value): 0.868 (inactive)
normalized growth (locus YOR061W, strain CKA2, stronger effect = lower value): 0.858 (inactive)
normalized growth (locus YOR119C, strain RIO1, stronger effect = lower value): 0.821 (inactive)
normalized growth (locus YOR231W, strain MKK1, stronger effect = lower value): 0.685 (inactive)
normalized growth (locus YOR329C, strain SCD5, stronger effect = lower value): 0.93 (inactive)
normalized growth (locus YPL031C, strain PHO85, stronger effect = lower value): 0.787 (inactive)
normalized growth (locus YPL153C, strain RAD53, stronger effect = lower value): 0.755 (inactive)
normalized growth (locus YPL204W, strain HRR25, stronger effect = lower value): 0.777 (inactive)
normalized growth (locus YPL209C, strain IPL1, stronger effect = lower value): 0.926 (inactive)
normalized growth (locus YPL256C, strain CLN2, stronger effect = lower value): 0.72 (active)
normalized growth (locus YPR025C, strain CCL1, stronger effect = lower value): 0.923 (inactive)
normalized growth (locus YPR106W, strain ISR1, stronger effect = lower value): 0.95 (inactive)
normalized growth (locus YPR111W, strain DBF20, stronger effect = lower value): 0.937 (inactive)
normalized growth (strain NNK1, stronger effect = lower value): 0.932 (inactive)
normalized growth (strain TSCII, stronger effect = lower value): 0.888 (inactive)

CN1CCC23CCCC[C@H]2C1Cc1ccc(O)cc13 (some centres not stated)
normalized growth [1]: 1.01 (inactive)
normalized growth [2]: 1 (inactive)
normalized growth [12]: 1.03 (inactive)
normalized growth [3]: 0.998 (inactive)
normalized growth [5]: 1.04 (inactive)
normalized growth [6]: 1.01 (inactive)
normalized growth [13]: 1.02 (inactive)
normalized growth [7]: 1.01 (inactive)
normalized growth [8]: 1.05 (inactive)
normalized growth [9]: 1.01 (inactive)
normalized growth [10]: 1.02 (inactive)
normalized growth [11]: 0.989 (inactive)
normalized growth (locus YPL055C, strain LGE1, stronger effect = lower value): 0.998 (inactive)
